# According to PubChem BioAssay AID1851 (National Center for Advancing Translational Sciences (NCATS), 2009):
# About 5,800 (36%) of roughly 16,000 compounds were called active. Another 23% or so got no clear call; they are omitted. The list shows a part of the results. Unmarked numbers belong to inactive results. Calls follow the shape of the dose curve; as a rule, active = well fitted curve in the direction sought with a large enough effect; inconclusive = small, poorly fitted or top-dose-only effect, or effect the other way; inactive = no such curve, though single readings can be large or run the other way.
# Target: Cytochrome P450 2C19 (Homo sapiens) (UniProt P33261)
# Sequence (P33261 whole entry, looked up): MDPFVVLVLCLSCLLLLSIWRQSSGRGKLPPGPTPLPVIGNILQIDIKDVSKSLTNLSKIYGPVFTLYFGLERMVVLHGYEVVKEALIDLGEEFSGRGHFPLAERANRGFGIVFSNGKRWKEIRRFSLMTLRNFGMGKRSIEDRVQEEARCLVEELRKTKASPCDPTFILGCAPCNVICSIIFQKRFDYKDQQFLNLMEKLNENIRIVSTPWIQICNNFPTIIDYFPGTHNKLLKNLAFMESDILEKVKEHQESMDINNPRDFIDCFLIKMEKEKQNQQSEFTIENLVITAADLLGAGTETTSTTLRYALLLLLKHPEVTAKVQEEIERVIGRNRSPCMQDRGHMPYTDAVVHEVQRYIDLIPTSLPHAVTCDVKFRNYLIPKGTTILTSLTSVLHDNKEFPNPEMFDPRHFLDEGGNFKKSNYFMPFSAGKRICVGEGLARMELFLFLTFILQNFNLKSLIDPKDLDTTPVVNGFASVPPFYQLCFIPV
# Test: Cytochrome panel assay with activity outcomes
# Conditions: recombinant CYP, pro-luciferin dealkylation, luminescence, p450-cyp2c19; series mostly up to 57.1 µM
# % is scaled to controls: 0 for no effect and ±100 for the full control effect.
Compound,"activity, negative = inhibition",AC50
CC(=O)O/C(=C1/C[C@H]2[C@@H]3CC=C4C[C@@H](OC(C)=O)CC[C@]4(C)[C@@H]3CC[C@]2(C)C1=O)C(F)(F)F,10.6% [at 11.4 µM],
C[N+](C)(C)CCCCCC[N+](C)(C)C,,inactive
c1ccc2c(c1)Sc1ccccc1N2C[C@H]1CN2CCC1CC2,38.1% [at 11.4 µM],
O=C(O)/C=C(\CC(=O)O)C(=O)O,-16.7% [at 11.4 µM],
O=S(=O)(c1ccccc1)N1CCCCC1c1cccnc1 (stereo not given),,10 µM (active)
Cc1cc[c]([Sb]2[O][C@H]([C@H](O)[C@H](O)C(=O)O)[C@@H](CO)[O]2)cc1,30.4% [at 11.4 µM],
C[N+]1(C)[C@@H]2CC[C@H]1CC(OC(=O)[C@@H](CO)c1ccccc1)C2 (stereo not given in full),,inactive
CN1[C@H]2CC(=O)C[C@@H]1[C@@H](O)C2,,inactive
CCOP(=O)(OCC)c1nc(/C=C/c2ccccc2)oc1NCc1ccccc1,,2.24 µM (active)
CCN1CCN(Cc2cc(OC)c(OC)cc2[N+](=O)[O-])CC1,,inactive
O=C(Nc1ccc(C(F)(F)F)cc1)c1cccn(Cc2ccc3c(c2)OC(F)(F)O3)c1=O,,3.16 µM (active)
COc1cc([C@@H](O)CN)ccc1O,,inactive
C[C@H]1CC[C@@]2(NC1)O[C@@H]1C[C@H]3[C@@H]4CC=C5C[C@@H](O)CC[C@]5(C)[C@@H]4CC[C@]3(C)[C@@H]1[C@@H]2C,,inactive
COc1ccc(CCNc2cc(-c3ccccc3)nc3ncnn23)cc1,,11.2 µM (active)
CNC(C)(C)Cc1ccccc1,,inactive
O=C(O)[C@H]1[O][Sb][O][C@@H](C(=O)O)C1O (stereo not given in full),15.3% [at 11.4 µM],
COc1cc2c(c(OC)c1OC)-c1ccc(O)c(=O)cc1[C@H](N)CC2,-2.81% [at 25.6 µM],
c1ccc([C@H]2CNCc3ccccc32)cc1,,inactive
Oc1ccc2c3c1O[C@H]1c4[nH]c5ccccc5c4C[C@]4(O)[C@H](C2)N(CC2CC2)CC[C@@]314,,10 µM (active)
CO[C@H]1C=C2CCN(C)[C@@H]2[C@@H]2c3cc4c(cc3C(=O)O[C@H]21)OCO4,,inactive
c1ccc(CN2CC[C@@]3(CCCNC3)C2)cc1,,inactive
CC[C@@H](CO)Nc1nc(NCc2ccccc2)c2ncn(C(C)C)c2n1,,inactive
CC(C)Oc1cccnc1N(C)C1CCN(Cc2ccccc2)CC1,,inactive

Compound,"activity, negative = inhibition",AC50
CC(C)(c1ccc(OC[C@@H]2CO2)cc1)c1ccc(OC[C@H]2CO2)cc1,,inactive
CCN1C[C@@]2(COC)CC[C@H](OC)[C@]34[C@@H]1[C@]1(OCO[C@@]15C[C@@H](OC)C1C[C@H]3[C@H]5[C@@H]1OC)[C@H](O)[C@@H]24,,inactive
CN1CC[C@@]2(CCCN(C(=O)c3ccco3)C2)C1,,inactive
O=C(Nc1cccc(F)c1)N1CC2(CCN(C(=O)Oc3ccccc3)CC2)C1,,inactive
CCCc1cc2c(n1Cc1cccc(Cl)c1)C(C)C1CN(C(=O)c3ccccc3)C(C)(C(=O)OC)C21 (stereo not given),,15.8 µM (active)
C[C@@H](Cc1cccc(C(F)(F)F)c1)NCCCc1ccccc1,,1.26 µM (active)
NC(N)=NS(=O)(=O)c1ccc(N)cc1,,inactive
Oc1ccc2c3c1O[C@H]1c4[nH]c5c(c4C[C@@]4(O)[C@@H](C2)N(CC2CC2)CC[C@]314)C[C@]1(O)[C@H]2Cc3ccc(O)c4c3[C@@]1(CCN2CC1CC1)[C@@H]5O4,,inactive
C[C@]12CC[C@H](O)CC1=CC[C@@H]1[C@H]2CC[C@]2(C)C(=O)CC[C@H]12,,inactive
NC(N)=NN=Cc1c(Cl)cccc1Cl,27.6% [at 25.6 µM],
C[N+](C)(C)CCCCCCCCCC[N+](C)(C)C,,inactive
CC(=Nc1c(C)n(C)n(-c2ccccc2)c1=O)c1c(O)n(Cc2ccccc2)c(=O)[nH]c1=O,,inactive
CN1[C@@H]2CC[C@H]1CC(O[C@@H](c1ccccc1)c1ccc(Cl)cc1)C2 (stereo not given in full),,inactive
C[N+](C)(C)CC#CCN1CCCC1=O,,inactive
COc1ccc(Cl)cc1NC(=O)NCCCl,,20 µM (active)
O[C@@H]1[C@@H]2c3cc4c(cc3CN3CCC(=C[C@@H]1O)[C@H]23)OCO4,,inactive
CC[C@@H]1CN2CCc3cc(OC)c(OC)cc3[C@H]2C[C@@H]1C[C@@H]1NCCc2cc(O)c(OC)cc21,,inactive
[N-]=[N+]=CC(=O)CC[C@H](N)C(=O)O,0.0153% [at 11.4 µM],
Cc1ccc2c(c1)C1CN(C)CCC1N2C(=O)Nc1cccc(Cl)c1 (stereo not given),,25.1 µM (active)
CC(C)CN1CC[C@@]2(CCCN(C(=O)Oc3ccccc3)C2)C1,,inactive
CC(C)[N+](C)(CCC(C(N)=O)(c1ccccc1)c1ccccc1)C(C)C,,inactive
O=S(=O)(O)/C(=C\c1ccccc1)c1ccccc1 (tested in a mixture with another compound),-40.3% [at 11.4 µM],
CNCCc1cnc[nH]1,,inactive

Compound,"activity, negative = inhibition",AC50
CS(=N)(=O)CC[C@H](N)P(=O)(O)O (stereo not given in full),2.48% [at 11.4 µM],
COc1cc(CCN)c(OC)c(OC)c1,70.8% [at 11.4 µM],
Cn1c(=O)c2[nH]cnc2n(C)c1=O,,inactive
N[C@H](CP(=O)(O)O)C(=O)O,,inactive
C[C@]12N[C@@H](Cc3ccccc31)c1ccccc12,,inactive
NC[C@@H](CC(=O)O)c1ccc(Cl)cc1,,inactive
CCN1CCN(S(=O)(=O)c2ccc(Cl)nc2)CC1,,inactive
COc1ccc(C[C@H]2NC[C@H](O)[C@@H]2OC(C)=O)cc1,,3.16 µM (active)
CC[C@]1(c2cccc(O)c2)CCCCN(C)C1,,inactive
CC(=O)NCCc1c[nH]c2ccccc12,,10 µM (active)
CC[C@H](C)C(=O)O[C@@H]1[C@H](O)[C@@H]2[C@H](CN3C[C@@H](C)CC[C@@H]3[C@@]2(C)O)[C@@H]2C[C@@]34O[C@@]5(O)[C@@H](OC(=O)[C@](C)(O)CC)CC[C@@]3(C)[C@H]5[C@H](OC(C)=O)[C@@H](OC(C)=O)[C@H]4[C@]12O,,inactive
Oc1ccc([C@H](O)[C@@H]2CCCCN2)cc1O,10% [at 11.4 µM],
Cc1ccccc1-c1nc(CS(=O)CC(=O)N2CCC3(CC2)OCCO3)c(C)o1 (stereo not given),,10 µM (active)
COC(=O)[C@H]1C(=O)c2ccccc2O[C@@](C(=O)OC)(c2ccccc2)[C@@H]1c1ccccc1,-43% [at 11.4 µM],
OCc1cnc[nH]1,,inactive
C=C1[C@@H]2CC[C@H]3[C@@]4(C)C[C@@H](O[C@@H]5O[C@H](CO)[C@H](OS(=O)(=O)O)[C@@H](OS(=O)(=O)O)[C@@H]5OC(=O)CC(C)C)C[C@@H](C(=O)O)[C@H]4CC[C@@]3(C2)[C@H]1O,,inactive
CC1=NN(c2ccc(S(=O)(=O)O)cc2C)C(=[OH+])[C@H]1N=Nc1cc(S(=O)(=O)O)ccc1C(=O)O.O.[Cr],33.2% [at 11.4 µM],
C[C@@H]1O[C@H](O[C@H]2C[C@@H](O)[C@@]3(CO)[C@H]4[C@@H](O)C[C@]5(C)[C@@H](C6=CC(=O)OC6)CC[C@]5(O)[C@H]4CC[C@]3(O)C2)[C@@H](O)[C@H](O)[C@@H]1O,-10.4% [at 25.6 µM],
CCCCn1c(O)c(C(CC)=NCc2ccc(F)cc2)c(=O)[nH]c1=O,,7.08 µM (active)
CN1[C@@H](CC(=O)c2ccccc2)CCC[C@@H]1C[C@@H](O)c1ccccc1,,inactive
COc1cc2ccccc2c2cc([N+](=O)[O-])oc12,-34.1% [at 11.4 µM],
CCOC(=O)c1c(NC(=O)C(c2ccccc2)c2ccccc2)sc2c1C1CCN2CC1,,3.55 µM (active)
CP(=O)(O)C1=CCNCC1,,inactive

Compound,"activity, negative = inhibition",AC50
O=C(Oc1ccc(S(=O)(=O)F)cc1F)c1ccccc1Cl,11.2% [at 11.4 µM],
C1C[C@@H]2CN(CCCN3CCOCC3)[C@@H](C1)O2,-1.65% [at 11.4 µM],
NCCSC(c1ccccc1)c1ccccc1,,1.26 µM (active)
COC(=O)C1=CCCN(C)C1,,inactive
CCOc1ccc(C2C(C#N)=C(N)Oc3c2c(=O)oc2ccccc32)cc1 (stereo not given),,5.62 µM (active)
Cc1ccccc1-c1cncnc1NCCc1cnc[nH]1,,0.0501 µM (active)
C[N+]1([O-])[C@@H]2CC(OC(=O)[C@@H](CO)c3ccccc3)C[C@@H]1[C@H]1O[C@H]12 (stereo not given in full),,inactive
CN1CCC2(CC1)CCN(C(=O)Oc1ccccc1)CC2,,inactive
C[C@H](N)[C@H](O)c1ccc(O)c(O)c1,,inactive
CN(C)C(=O)Oc1cccc([N+](C)(C)C)c1,,inactive
O=C(c1ccccc1F)c1cn(CC(=O)N2CCOCC2)c2ccccc12,,10 µM (active)
Nc1nc(N)c(Cn2ccnc2)c(=O)[nH]1,32.7% [at 11.4 µM],
Cc1nc(N)sc1CCN,,inactive
CN1CC[C@@]23c4ccccc4N[C@H]1[C@]21CCN(C)[C@@H]3Nc2ccccc21,,inactive
COc1ccc(-n2nc(C(F)(F)F)cc2-c2ccc(Cl)cc2)cc1,,7.94 µM (active)
C=C1[C@@H]2C[C@@]3([C@H]1O)[C@H]1C[C@@H]4[C@@]5(C)CC[C@H](O)[C@]4([C@H]1N(CC)C5)[C@H]3C[C@H]2O,,inactive
CCCN(CCC)[C@@H]1CCc2ccc(O)cc2C1,,inactive
O=C(CCCN1CCC(n2c(=O)[nH]c3ccccc32)CC1)c1ccc(F)cc1,13.1% [at 25.6 µM],
N[C@@H](Cc1cc(Br)c(O)c(Br)c1)C(=O)O,11.6% [at 11.4 µM],
CC1(C)N=C(N)N=C(N)N1c1cccc(C(=O)Nc2ccc(S(=O)(=O)F)cc2)c1,25.1% [at 11.4 µM],
CCOP(=O)(OCC)C(NC(=O)C(Cl)Cl)C(Cl)(Cl)Cl (stereo not given),,10 µM (active)
